Laboratory results published in ChEMBL document CHEMBL4513216, “Probing the Open Global Health Chemical Diversity Library for Multistage-Active Starting Points for Next-Generation Antimalarials” (ACS Infect Dis, 2020).
The whole screen tested about 68,000 compounds, of which about 2,700 (4%) showed an effect of 50% or more. Many of the other results were omitted from the sample, so strong results are more common in it than they were.

tested on: Plasmodium berghei; assay: Screen against P. berghei liver stage (PbLuc), transformed with Luciferase, at 2uM; assay type: functional, HepG2; settings: tested at 2 uM

Structure (SMILES)	INHIBITION
CCN(CCO)C[C@@H]1CN(c2cc(C(F)(F)F)cc(C)n2)C[C@@H]1CO	14.59%
CCc1nc(CC(=O)N2CCC(C(=O)N(CC)CC)CC2)cs1	-6.37%
c1ccc2c(c1)C(NC1CCCC1)CC21CCNCC1 (stereo unspecified)	53.81%
COc1ccc(-c2nc3c([nH]2)CCCNC3=O)cc1OC	75.76%
Cc1ccccc1N1CCN(C(=O)CC(C)C)CC1	56.49%
CNc1cc(C2CCCN(C(=O)c3ccc(=O)[nH]n3)C2)ccn1 (stereo unspecified)	27.54%
Cc1ncc(CN2CCCC(c3nc4ccccc4n3C(C)C)C2)s1 (stereo unspecified)	61.57%
CCOC(=O)N1CCN(c2nc(NCCCO)c3ccccc3n2)CC1	7.14%
COc1ccc(OC)c2c(C)cc(N(C)Cc3cc(C)on3)nc12	38.87%
COc1ccc(C(=O)C2CCCN(Cc3cccc(F)c3)C2)c(OC)c1 (stereo unspecified)	-14.94%
Cc1ncc(CNC(=O)c2oc3ccccc3c2CN(C)C)s1	-21.47%
CN(C)C(=O)CN1CCN(c2ncccn2)[C@@H]2CS(=O)(=O)C[C@@H]21	58.69%
CCS(=O)(=O)NCCNC(=O)c1cnc(-c2ccccc2)nc1	-22.82%
Cc1noc(-c2ccc(N3CCCC(C(=O)N4CCSCC4)C3)nc2)n1 (stereo unspecified)	-13.24%
Cc1nc(C2CCN(S(C)(=O)=O)CC2)nc2c1CCC(=O)N2CC(C)C	0.12%
CC1(NC(=O)CC2CCc3ccccc32)CCOCC1 (stereo unspecified)	60.15%
Cc1nc(-c2ccncc2)ncc1C(C)NC(=O)Cn1ccccc1=O (stereo unspecified)	10.02%
Cc1nc(C)n(CC2CCCCN2CC(=O)Nc2cccnc2)n1 (stereo unspecified)	-12.75%
COc1ccc(CN2CCN(Cc3nccn3C)C(C)C2)cc1F (stereo unspecified)	-13.34%
CC(C)NC(=O)Cn1cc(-c2ccccc2)cn1	-42.92%
Cc1cc(NS(=O)(=O)CC2CCCCO2)ccc1F (stereo unspecified)	-40.47%
Cc1nonc1C1CCCN1C(=O)c1cn2ccsc2n1 (stereo unspecified)	-120.95%

Structure (SMILES)	INHIBITION
CN1CCN(C(=O)N2CCCC(c3nccn3CC3CCC3)C2)CC1 (stereo unspecified)	-18.71%
CCc1c(C)nc2cc(C3CCN(Cc4ccc(F)cc4)C3)nn2c1O (stereo unspecified)	40.31%
CN1CCN(Cc2nnc(C3CCN(C4CCCCC4)CC3)n2C)CC1	26.81%
COc1cc(CCC(=O)NC(C)C)ccc1OCC(F)(F)F	-56.02%
Cc1noc(C)c1CCC(=O)N1CCN(CCn2cccn2)CC1	2.18%
CN(C)C(=O)COCC1CN(Cc2ccsc2)Cc2nccn2C1 (stereo unspecified)	15.44%
COCC(NC(=O)c1cc(NC(C)=O)ccc1Cl)c1ccccn1 (stereo unspecified)	29.13%
CC(C)N(C)CCCNC(=O)c1cnc(-c2ccccc2)nc1	67.83%
Cn1nc(Br)c2c(NCCCS(N)(=O)=O)ncnc21	-5.61%
CN(C)C(=O)COCC1CN(Cc2ccco2)Cc2ncn(C)c21 (stereo unspecified)	-45.9%
c1csc(CN2CCOCC3(CCN(C4CCOCC4)C3)C2)n1 (stereo unspecified)	2.71%
Fc1ccc(CN2CC[C@H]3O[C@@H](COCC4CCOCC4)CC[C@H]32)cc1	32.31%
NC(=O)COc1ccc(C(=O)N2CCCC(n3ccnc3)C2)cc1 (stereo unspecified)	-10.05%
Cn1cc(CN2CCN(CC3(c4ccccc4)CC3)CC2)cn1	27.03%
Cc1cnc(CNC(=O)[C@@]23CCO[C@@H]2CCNC3)cn1	62.6%
O=C(c1ccsc1)N1CCN2C[C@H](OCc3cccnc3)C[C@H]2C1	16.22%
Cc1nn(C)c(C)c1C(C)NCc1ccsc1 (stereo unspecified)	38.83%
COCCC(=O)N1CCCC1c1nc(O)cc(C(C)C)n1 (stereo unspecified)	-1.69%
COc1cccc(S(=O)(=O)N2CCCCC2CCN2CCCC2=O)c1 (stereo unspecified)	25.51%
CCc1cnc(CNC(=O)NCCCO)s1	52.85%
Cc1nc(C(=O)NCCS(=O)(=O)N2CCCC2)cs1	3.29%
Cc1nc(N2C[C@H]3CC[C@@H](C2)N3)nc2cc(S(C)(=O)=O)ccc12	77.42%

Structure (SMILES)	INHIBITION
C=C(C)CN1CCC(c2n[nH]c(C3CC3)n2)CC1	52.98%
CN(CC(=O)Nc1ccc(Br)cn1)C(=O)C(C)(C)C	8.42%
COCCOc1cccc(C(=O)N2CCCC(n3ccnc3C)C2)c1 (stereo unspecified)	27.55%
O=C(Nc1nncs1)NC1CCCc2c1cnn2CCO (stereo unspecified)	8.27%
CN(C)CC1(O)CCCN(C(=O)c2ccccc2-n2cccn2)C1 (stereo unspecified)	-6.64%
Cn1cccc1C(=O)N1CC2(CCN(C(=O)c3cccnc3)C2)C1	21.77%
CCc1nc(CN2CCCN(C(=O)COCC3CC3)CC2)cs1	3.9%
COCCOc1cccc(C(=O)N2CCCCC2c2nccs2)c1 (stereo unspecified)	4.41%
Cc1cnn(CC2CCCCN2C(=O)c2ccccc2-n2cccn2)c1 (stereo unspecified)	37.68%
CN(Cc1cccc(C(N)=O)c1)CC1CCCN1c1cccnn1 (stereo unspecified)	15.67%
CC(C)CNC(=O)CNc1c(NCc2ccco2)c(=O)c1=O	10.93%
CC(=O)N(Cc1ncc(C)o1)C1CCN(Cc2ccccc2F)C1 (stereo unspecified)	20.35%
O=C(O)c1cc(S(=O)(=O)Nc2cccc3c2OCCO3)c(Cl)cc1F	-47.76%
Cc1cnc(C)c(Oc2ccc(CN3CCCC3)cc2Cl)n1	-9.5%
Cc1nccc(N2CCCC(C)(C(=O)NC3CCCC3)C2)n1 (stereo unspecified)	1.42%
CC(C)(Cn1cnc(-c2ccccc2)c1-c1ccco1)N1CCOCC1	-9.41%
CN(C)C(C(=O)N1CCCC1)c1ccccc1F (stereo unspecified)	-12.23%
COc1cc(-c2nc3c([nH]2)CCCNC3=O)ccc1OC(C)C	-20.6%
CC(C)Oc1cc(N2CC[C@H](CO)[C@@H](O)C2)nc(N)n1	-1.63%
CC(=O)NC1CCCN(C(=O)Nc2nnc(C(C)C)s2)C1 (stereo unspecified)	20.14%
CC(C)(C)c1cn(C2CCN(C(=O)c3cnccn3)CC2)nn1	50.4%
c1cnc(NC[C@@H]2CCC[C@@H]3CN(Cc4cccnc4)C[C@@H]32)nc1	7.08%

Structure (SMILES)	INHIBITION
CCc1cnc(N2CC[C@H]3[C@@H]2CCC(=O)N3CC2CCOCC2)nc1	8.37%
COc1ccc(CN2CCOC[C@H](Oc3cccnc3)C2)cc1	27.04%
CCN(Cc1cccc(C(N)=O)c1)c1ccccc1	36.74%
Cc1nc(-c2cc(F)c3c(c2)CC(CN)O3)c[nH]1 (stereo unspecified)	33.9%
CNC(=O)[C@@H](c1ccccc1OC)N1CCC[C@H]1C(=O)N1CCC1	-20.89%
Cc1cc(CN(C)C2CCCN(c3cccnn3)C2)on1 (stereo unspecified)	13.35%
CNC(=O)c1cccnc1NCc1ccc(Cn2cccn2)cc1	-6.29%
O=C(c1ccccc1OCC1CC1)N1CCCC1Cn1cccn1 (stereo unspecified)	-12.5%
COc1ccc(C(CC(=O)O)NC(=O)CCc2cccs2)cc1OC (stereo unspecified)	36.38%
COc1ccc2c(c1)CN(Cc1nc3c(cnn3C)c(=O)[nH]1)CC2	27.55%
CCC(=O)N1CCc2nc(N3CCOCC3)nc(N(C)C)c2CC1	54.62%
CN(Cc1nnc(-c2ccco2)o1)C1CCCN(c2cccnn2)C1 (stereo unspecified)	53.03%
CC[C@@H](c1ccccc1)n1c(C2CC2)n[nH]c1=O	43.05%
COCC(=O)N1CCN(C(=O)c2cccs2)[C@@H](C(=O)OC)C1	-19.02%
CN1CCC(Oc2ccc(NC(=O)c3ccccc3Br)cc2)CC1	16.64%
CCOCc1cncc2c1CCN(S(=O)(=O)c1ccc(C)cc1)C2	70.13%
COCCC1COC2(CCN(C(=O)Cc3ccccc3)CC2)C1 (stereo unspecified)	-19.07%
CC(C)N1CCCC(Cc2nccnc2Cl)C1 (stereo unspecified)	-47.18%
CN1CCCC(N2CCN(c3nc4ccccn4c3C#N)CC2)C1 (stereo unspecified)	38.1%
O=C(NCCc1ccccn1)[C@@]12CCO[C@@H]1CCN(CC1CC1)C2	51.81%
Cc1n[nH]c(C)c1CCC(=O)NCC1COc2ccccc2C1 (stereo unspecified)	11.19%
CC1CCCN(Cc2csc(-c3ncccn3)n2)CC1 (stereo unspecified)	53.03%

Structure (SMILES)	INHIBITION
CN(Cc1ccc(F)cc1F)CC(C)(CO)CO	38.67%
COc1ccc(CNC(=O)Nc2cccnc2N2CCCC2)cc1O	24.15%
COc1cccc(CC(=O)N2CCc3ncnc(NC(C)C)c3CC2)c1	2.71%
CCOc1ncccc1NC(=O)N1CCCN(C(=O)OC)CC1	12.81%
O=C(C1CCCC1)N1CCOC(c2nc(-c3ncccn3)no2)C1 (stereo unspecified)	22.81%
COC(C)(C)C(=O)N1Cc2cnc(C(C)(C)C)nc2C1	-82.18%
CN(Cc1ccc2nonc2c1)C(=O)CCc1cc2n(n1)CCCNC2	-3.87%
Cc1ncnc2c1CCN(CC(=O)N(C)C)CC2	18.15%
Cc1noc(C)c1-c1cncc(CC2CCN(C(=O)c3cc[nH]n3)C2)n1 (stereo unspecified)	61.16%
Cc1cc(CNCC2CNc3ccnn3C2)no1 (stereo unspecified)	-10%
Cc1ccc(C(=O)N2CCC3(CC2)CN(CCN(C)C)C(=O)O3)c(F)c1	57.34%
CC(C)(O)CN1CCN(C(=O)c2cccn2Cc2ccncc2)CC1	-51.5%
Cn1cc(CN2CCC(c3ncc(Cl)cc3S(C)(=O)=O)CC2)cn1	22.95%
CCC1=N[C@@]2(CC[C@@H]3CN(Cc4ccc(F)cc4)C[C@@H]32)C(=O)N1C	-22.23%
CCOc1ccc(C(F)(F)F)cc1NC(=O)N1CCC(C(N)=O)CC1	-3.17%
CCCc1noc(CCC(=O)N2CCCC2c2ccc(OC)cc2)n1 (stereo unspecified)	30.29%
O=C(NCC1CC1)C1CN(C(=O)c2cccc(Cl)c2)CC12CCOCC2 (stereo unspecified)	71.99%
CS(=O)(=O)N1CCCn2nc(CNc3ncccn3)cc2C1	51.19%
